Results taken from publication PMC7819943, “Rice protein-binding microarrays: a tool to detect cis-acting elements near promoter regions in rice”.
Whole data set: some 68,000 sequences, median “fluorescence intensity (a.u.)” near 9,100, cut for the highest 2% near 16,000. What follows is part of a selection rich in the highest values, with near analogues and random picks from the rest.

Biological target: OsWRKY34 (Oryza sativa, UniProt Q0JBA9 1-250)
Assay: protein-binding microarray (RPBM); PBS, 2% BSA, 51.3 ng/ul salmon testes DNA, 50 uM zinc acetate, 200 nM TF, 25 C, 1 h; high values mean tight binding
Conditions: protein: recombinant; tags: N-terminal polyhistidine and DsRed monomer fusion (pET32a); label: CyDye5-dUTP incorporated in the synthesized complementary strand; 3' TTTTT single-stranded linker to array surface; dsDNA, one strand shown
How it was run: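 Transcription factors were made in E. coli BL21-CodonPlus as N-terminal fusions to a polyhistidine tag and DsRed, then purified on Ni–NTA. After primer extension with Cy5-dUTP and blocking with 2% BSA, a custom Agilent array was exposed for 1 h at 25 °C to 200 nM protein in PBS, 2% BSA, salmon testes DNA and 50 µM zinc acetate. Washed arrays were scanned on an Axon 4000B, and the binding signal is per-feature fluorescence intensity in arbitrary units.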

Sequence of OsWRKY34 (Q0JBA9 entry or part of it): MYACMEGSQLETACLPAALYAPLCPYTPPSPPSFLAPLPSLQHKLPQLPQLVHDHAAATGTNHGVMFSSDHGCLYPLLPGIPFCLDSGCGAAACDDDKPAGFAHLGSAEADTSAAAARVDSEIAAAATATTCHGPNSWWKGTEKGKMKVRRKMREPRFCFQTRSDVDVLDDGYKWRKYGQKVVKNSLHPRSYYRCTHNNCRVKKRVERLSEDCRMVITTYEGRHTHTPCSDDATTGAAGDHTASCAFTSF

Sequence | binding signal
CTGTGTTTTCTATTTTTCTCTGTTTTACATCTATCTTCTTCGGAGTCACCTAGTGCAG | 19100 fluorescence intensity (a.u.)
GCACACATACACATACTGACAATGATGAGTTGATGACACACGGAGTCACCTAGTGCAG | 8500 fluorescence intensity (a.u.)
ATTTTGGTCAAATTTAAACTAATCTAAGTTTGACTAATTTCGGAGTCACCTAGTGCAG | 8610 fluorescence intensity (a.u.)
CGCTGATTGGGTTGGGTCGGGTTAGCTTTGGTTTCAATGCCGGAGTCACCTAGTGCAG | 11200 fluorescence intensity (a.u.)
GGGGCGCCGGGAAGGAGGGCGCTGTGTGGGAGGGAGGGAGCGGAGTCACCTAGTGCAG | 17100 fluorescence intensity (a.u.)
TGTGGTGGCGAGCGGCACGGAGGCGGGGCGGTGGAGGGAGCGGAGTCACCTAGTGCAG | 9670 fluorescence intensity (a.u.)
CTCCTGGCAACCCCATGCACTGCTTTTGCTGCCCTTAAGTCGGAGTCACCTAGTGCAG | 8620 fluorescence intensity (a.u.)
GGAGGCGGTGGTGTTGGAGTTGGAGGGCGCGTGGAGGTGGCGGAGTCACCTAGTGCAG | 12900 fluorescence intensity (a.u.)
AATGTTTGACGCCGTTGACTTTTTAGCACATGTTGACCGTCGGAGTCACCTAGTGCAG | 42200 fluorescence intensity (a.u.)
GATTGAGGGGAATGTTCCATGTTTTGTTGAACTCTTTTCCCGGAGTCACCTAGTGCAG | 9320 fluorescence intensity (a.u.)
TCATCAATGTCGACTTCTGTTTTGAAGTCGCTTTTTCATCCGGAGTCACCTAGTGCAG | 9100 fluorescence intensity (a.u.)
ATGATACTAGCGGAGCTCACTACTTACTATTAGTCAATGTCGGAGTCACCTAGTGCAG | 8330 fluorescence intensity (a.u.)
CTTGTAGCTGTAATTCCCTATTGTTGTTTTTCGGTACTGTCGGAGTCACCTAGTGCAG | 13200 fluorescence intensity (a.u.)
GGGTGAGTAATATCTGGTTTTTGGGTTTAGGGCGGTAATTCGGAGTCACCTAGTGCAG | 17700 fluorescence intensity (a.u.)
GGGGTTCGTTTTGTTTCTTGACACACGCTTGAGTCTTATTCGGAGTCACCTAGTGCAG | 16900 fluorescence intensity (a.u.)
TGACGCCGTTGACTTTTTCTTACATGTTTGACCATTCGTCCGGAGTCACCTAGTGCAG | 36700 fluorescence intensity (a.u.)
TTATGCGTGACTTGTCTTTTTAATTTTTTAATAATTTTTTCGGAGTCACCTAGTGCAG | 9370 fluorescence intensity (a.u.)
TTCTTCTTTTCTTTTTTTTTTGTTTTCTTCTCATTCTTCTCGGAGTCACCTAGTGCAG | 10100 fluorescence intensity (a.u.)
TCAGTCTGTACACGCCTACACCAGAGTCCAGTGGTCCTAACGGAGTCACCTAGTGCAG | 8100 fluorescence intensity (a.u.)
TGGGGATGTGTTGTGGTGAGCTGGAAAGTGCAAACTGGTTCGGAGTCACCTAGTGCAG | 9630 fluorescence intensity (a.u.)
ATCTCCGTCGGTGGGGAAAAGGAGGTGGGGAGGGGAGGAGCGGAGTCACCTAGTGCAG | 18800 fluorescence intensity (a.u.)

Sequence | binding signal
GCGGAGGTGGTGGTGGCCTTGGAGGAGGTGGCGGCGGAGGCGGAGTCACCTAGTGCAG | 14300 fluorescence intensity (a.u.)
GTGTTTCCCATGGTTTGCACCAGTCTCCTCTGATGCAGTCCGGAGTCACCTAGTGCAG | 26400 fluorescence intensity (a.u.)
GCTCACCTAACCCATTCACGTGGCGCCAAACCCTCAGGGGCGGAGTCACCTAGTGCAG | 8250 fluorescence intensity (a.u.)
CTCCGACGACCCCACCGTGCCCACCCCGACCGCCGTCTCGCGGAGTCACCTAGTGCAG | 9650 fluorescence intensity (a.u.)
GTTTCAGGTTTTTGCAGCCAACAGTTTTGCTGATTTTTTACGGAGTCACCTAGTGCAG | 9480 fluorescence intensity (a.u.)
GGGCTGGAGATGGAGATGGAGATGGAGATGGAGGGTGGGTCGGAGTCACCTAGTGCAG | 8660 fluorescence intensity (a.u.)
CCTCTTAACTCTTTCCCATTCCCAAATGCGCCACTGTCTCCGGAGTCACCTAGTGCAG | 9190 fluorescence intensity (a.u.)
GGAGCACCTGTCGTGCGCTGCCGCCATGTACGCGGCGCCGCGGAGTCACCTAGTGCAG | 8360 fluorescence intensity (a.u.)
CATACTGTTCCACTCGCCCTCGTTTTCTCCGCCACCGAGCCGGAGTCACCTAGTGCAG | 8450 fluorescence intensity (a.u.)
GCCCTACTCTACCCCTAGCCCTCCGCGCGGCTGCCGTCGACGGAGTCACCTAGTGCAG | 8970 fluorescence intensity (a.u.)
TTCCTGCTCTGTCCGTGCTCGACTCAATTCATTGTCAACCCGGAGTCACCTAGTGCAG | 8690 fluorescence intensity (a.u.)
CTATGTTCATCCTCGTGTCATATTGTGTTCATCTTCATACCGGAGTCACCTAGTGCAG | 11600 fluorescence intensity (a.u.)
ATTTAATTTCACCTACTACTACTACTATTCTTCTTATTAACGGAGTCACCTAGTGCAG | 9430 fluorescence intensity (a.u.)
CAATGTATTCAGGTACGCCGATTATTTGGTTGGTAGTAGTCGGAGTCACCTAGTGCAG | 11500 fluorescence intensity (a.u.)
CGCCGTTGACTTTTTCTCACATGTTTGACCATTCGTCTTACGGAGTCACCTAGTGCAG | 42500 ± 475 fluorescence intensity (a.u.)
TCACTTTTCATGTACAAAACATGTTGATATTGTGGTTGGTCGGAGTCACCTAGTGCAG | 8200 fluorescence intensity (a.u.)
CCTGTGTGTTGGTGCTGTCGGTATGTGGGTGGTGGTATTTCGGAGTCACCTAGTGCAG | 14600 fluorescence intensity (a.u.)
CCGGGTTCCTGTTTTTTCAACGCATGCACACTTTAATCTACGGAGTCACCTAGTGCAG | 9290 fluorescence intensity (a.u.)
CTCACAGTAAGCTTGTCCAACAGATCCATTCCTAACCTACCGGAGTCACCTAGTGCAG | 8140 ± 110 fluorescence intensity (a.u.)
GACTTTTTAGCACATGTTTAACCGTTCGTCTTATTCAAAACGGAGTCACCTAGTGCAG | 12100 fluorescence intensity (a.u.)
TTTACAGTTGATTTTGACGGGTTTGTTGGCGAGGATTTTTCGGAGTCACCTAGTGCAG | 9360 fluorescence intensity (a.u.)
